# From PubChem BioAssay AID540333 (Southern Research Specialized Biocontainment Screening …, 2011)
# Screen size: about 10,000 compounds; about 320 (3.2%) were called active. No stated cut-off is given here; in the data, active means CPE inhibition mostly above about 9.1% (no sharp cut-off); inactive means mostly below about 7.2%. Only a selection was taken, and actives are over-represented in it overall.
# Test: Dengue virus cytopathic effect inhibitors, cell-based, CPE readout, HTS (AID 540333)
# Details: Dengue virus CPE inhibition in host cells, at 20 µM; active compounds read high
row,SMILES,CPE inhibition
1,CCOC(=O)c1c(C)[nH]c(C(=O)/C(C#N)=C/c2ccc(OCC)cc2)c1C,0.085% (inactive)
2,CC(=O)c1ccc(NC(=O)c2cc(Cl)sc2Cl)cc1,0.185% (inactive)
3,O=C(COC(=O)C12CC3CC(CC(C3)C1)C2)Nc1nc2c(F)c(F)c(F)cc2s1,13.5% (active)
4,Fc1cccc(NC(=S)NCCN2CCOCC2)c1,0.255% (inactive)
5,CCOC(=O)c1c(NC(NC(C)=O)C(Cl)(Cl)Cl)sc2c1CCCC2 (stereo not given),13% (active)
6,CC(C)(C)c1ccc(S(=O)(=O)N2CCSC2)cc1,0.03% (inactive)
7,CC(C)CN(C(=O)CSc1nn(-c2ccc(Cl)cc2)c(=S)s1)C1CCS(=O)(=O)C1 (stereo not given),2.1% (inactive)
8,COc1ccc(-n2c(C)cc(/C=N/Nc3nc(N4CCOCC4)nc(N4CCOCC4)n3)c2C)cc1,inactive
9,Cc1ccc(CN2CCc3c(OCc4ccc(F)cc4)cccc3C2=O)cc1,23.2% (active)
10,C/C(=N\NC(=O)c1cccc(S(=O)(=O)Nc2ccccc2Cl)c1)c1ccco1,inactive
11,C[C@]12C(=O)N(c3ccc(C(F)(F)F)cc3)C(=O)N1[C@H]1c3ccccc3OC[C@@H]1[C@H]2c1ccccc1,11.2% (inactive)
12,CCn1c(SCc2nc3scc(-c4ccccc4)c3c(=O)[nH]2)nnc1-c1cccs1,inactive
13,Fc1ccc(CSc2ncnc3scc(-c4ccccc4)c23)cc1,1.17% (inactive)
14,CC(C)(C)OC(=O)N1CCC(NC(=O)c2ncn(Cc3ccccc3)c2C(=O)NC2CCN(C(=O)OC(C)(C)C)CC2)CC1,39.3% (active)
15,O=C1N=C(N2CCCC2)CN1c1ccccc1,0.23% (inactive)
16,Cc1sc(NC(=O)c2ccccc2)c(C(c2ccc(Cl)cc2)N2CCN(CCO)CC2)c1C (stereo not given),inactive
17,CC(C)c1ccccc1NC(=O)COC(=O)c1ccc(Cl)c(S(=O)(=O)N2CCCCCC2)c1,0.87% (inactive)
18,Cc1ccc(NP(=O)(c2ccc(N(C)C)cc2NC(=O)c2cccs2)N2CCOCC2)cc1 (stereo not given),2.19% (inactive)
19,CCC(=O)NC(=S)Nc1ccc(NC(=O)COc2ccccc2)cc1,inactive
20,COC(=O)C1=NN(c2cccc(C)c2)C2C(=O)N(c3ccccc3OC)C(=O)C12 (stereo not given),0.91% (inactive)
